Bioassay records (PubChem)
Hits are enriched below; roughly 9.9% of the tested compounds scored in any of these assays.
SW480 rerep: induces DNA re-replication in SW480 colon adenocarcinoma cells. Potency, µM (highest dose often 46.1 µM), actives largely listed as activators. actives 1.8% (n = 340,000). SW480 DNA re-replication, Hoechst DNA content imaging, 48 h; also: nearly all actives have a fitted effect of over 55% in size
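SW480 cells exposed to compounds for 48 hr at 37 C, 5% CO2, then Hoechst-stained 40 min. Nuclear DNA content imaged by fluorescence scanning (405 nm excitation, 500-530 nm emission); re-replication scored as increased high-intensity nuclei.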
KB-V1 cytotox: KB-V1 MDR subline cytotoxicity; KB-V1 MDR cells viability, CellTiter-Glo, 72 h; Potency, µM (titrated, usually from 46.1 µM), most hits filed as cytotoxic; actives 3.4% (n = 400,000); AID 1347076; also: nearly all actives have a fitted effect of over 60% in size
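Potencies derive from concentration-effect curves fitted to normalized luminescence (CellTiter-Glo) of KB-V1 cells treated for 72 h at 37 degrees C in phenol-red-free DMEM containing 10% FBS.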
MCF10A rerep: induces DNA re-replication in MCF 10a normal breast cells; MCF 10A DNA re-replication, Hoechst nuclear intensity, 48 h; Potency, µM (highest dose often 46.1 µM), hits mostly activators; actives 2.9% (n = 350,000); AID 624296; also: nearly all actives have a fitted effect of over 50% in size
KB-3-1 cytotox: KB-3-1 parental cell cytotoxicity | KB-3-1 viability, CellTiter-Glo ATP luminescence, 72 h | Potency, µM (series often up to 46.1 µM), most hits filed as cytotoxic | actives 1.4% (n = 400,000) | AID 1347075; also: nearly all actives have a fitted effect of over 60% in size
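KB-3-1 cells, DMEM (no phenol red) + 10% FBS; compound by pin transfer, 72 h, 37 °C. Readout: CellTiter-Glo luminescence after 10 min. Data normalized, curve-fitted.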
IL1B secr inh: inhibitors of inflammasome signaling (IL-1 beta secretion); THP-1 LPS/ATP IL-1B secretion, AlphaLISA, 16 h; hits give low values; activity change, % at 57.5 µM; actives 4.7% (n = 360,000); in the data active = activity change below about -50%; inconclusive = mostly about -30% to -49%
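Secreted IL-1B measured by AlphaLISA bead assay after 16 h compound exposure of THP-1 cells; compounds (final up to 57.5 uM) added 1 h before LPS (250 ng/mL) and ATP (1.25 mM) stimulation; lower signal means less secretion.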
Hits are given with their value; [ ] = another dose, or the depositor's remark. Unless noted, calls follow the shape of the dose curve; as a rule, active = well fitted curve in the direction sought with a large enough effect; inconclusive = small, poorly fitted or top-dose-only effect, or another doubt; inactive = no such curve, though single readings can be large; an effect the other way counts as inactive or inconclusive.

For CC(C)(C)c1ccc(S(=O)(=O)N2CC(C(=O)O)Oc3ccc(Cl)cc32)cc1 (stereo not drawn) the results were SW480 rerep inactive, KB-V1 cytotox inactive, MCF10A rerep inconclusive, KB-3-1 cytotox inactive and IL1B secr inh inactive.
`Cc1ccc(NC(=O)C2CCCN(c3ncnc4c3nc3n4CCCCC3)C2)cc1Cl` (stereo not drawn) gave SW480 rerep inconclusive, KB-V1 cytotox inconclusive, MCF10A rerep inactive, KB-3-1 cytotox inconclusive and IL1B secr inh inactive.
For CCCc1ccc(C2=Nn3c(nnc3C(C)C)SC2)cc1 the results were SW480 rerep inactive, KB-V1 cytotox inactive, MCF10A rerep inactive, KB-3-1 cytotox inactive and IL1B secr inh -91.
`Cc1[nH]c(=O)[nH]c(=O)c1S(=O)(=O)N(CC(C)C)CC(C)C` gave SW480 rerep inactive, KB-V1 cytotox inactive, MCF10A rerep inactive, KB-3-1 cytotox inactive and IL1B secr inh inactive.
For CC(C)[C@H]1COCCS(=O)(=O)N1Cc1ccccc1-c1ccccc1 the results were SW480 rerep inactive, KB-V1 cytotox inactive, MCF10A rerep inconclusive, KB-3-1 cytotox inactive and IL1B secr inh inactive.
`CCOC(=O)c1nc2cc3n(c(CC(C)C)c-2c1C)CC(C)=C3C` gave SW480 rerep inactive, KB-V1 cytotox inactive, MCF10A rerep inconclusive, KB-3-1 cytotox inactive and IL1B secr inh inactive.
`Cn1c(SCC(=O)NCCc2ccccc2)ncc(C(=O)Nc2ccc(F)cc2)c1=O` gave SW480 rerep inactive, KB-V1 cytotox inactive, MCF10A rerep inactive, KB-3-1 cytotox inactive and IL1B secr inh inactive.
For COCc1cccc(-c2csc(C(O)c3cccc(OC)c3)n2)c1 (stereo not drawn) the results were KB-V1 cytotox inactive, KB-3-1 cytotox inconclusive and IL1B secr inh inactive.
CCOC(=O)[C@]12CCC=C1N(Cc1ccco1)C(=O)[C@H](CC(=O)N1CCCCC1)C2 was read as KB-V1 cytotox inactive, KB-3-1 cytotox inactive and IL1B secr inh inactive.
CN1c2ccccc2C(C)(C)C12C=Nc1c(cc(N3CCOCC3)c3ccccc13)O2 (stereo not drawn) was read as SW480 rerep 20.6µM, KB-V1 cytotox inactive, MCF10A rerep 7.31µM, KB-3-1 cytotox inconclusive and IL1B secr inh inactive.
`Cc1cccc(NC(=O)CCC(=O)N/N=C/c2ccc(O)cc2O)c1` gave SW480 rerep 6.5µM, KB-V1 cytotox inactive, MCF10A rerep inconclusive, KB-3-1 cytotox inactive and IL1B secr inh inactive.
`Oc1c(C2=NCCNC(C(F)(F)F)=C2)ccc2ccccc12` gave SW480 rerep inactive, KB-V1 cytotox inactive, MCF10A rerep inactive, KB-3-1 cytotox inactive and IL1B secr inh -109.
Screening CCn1cc2nc(SCC(=O)Nc3ccc(OC)cc3OC)n(Cc3ccc(OC)cc3)c(=O)c2n1 returned SW480 rerep 7.31µM, KB-V1 cytotox inconclusive, MCF10A rerep 3.26µM, KB-3-1 cytotox inconclusive and IL1B secr inh inactive.
`CCOC(=O)c1cc(OCC)c2c(ccc3cc(OC)ccc32)n1` gave KB-V1 cytotox inconclusive, KB-3-1 cytotox inactive and IL1B secr inh inactive.
Cc1ccc2[nH]cc(CCNC(=O)c3ccco3)c2c1 was read as SW480 rerep inactive, KB-V1 cytotox inactive, MCF10A rerep inactive, KB-3-1 cytotox inactive and IL1B secr inh inactive.
CCc1ccc(CCC(=O)Nc2sc3c(c2C#N)CCCC3)o1 was read as SW480 rerep 3.3µM, KB-V1 cytotox inconclusive, MCF10A rerep 4.6µM, KB-3-1 cytotox inconclusive and IL1B secr inh inactive.
`COc1ccc(C2N=C(c3ccccc3)NC(c3ccccc3)=N2)cc1` gave SW480 rerep inconclusive, KB-V1 cytotox inconclusive, MCF10A rerep 2.6µM, KB-3-1 cytotox inactive and IL1B secr inh inactive.
For CCCN(CC(=O)Nc1ccccc1C)C(=O)COc1c(Cl)cccc1Cl the results were SW480 rerep inactive, KB-V1 cytotox 5.8µM, MCF10A rerep inactive, KB-3-1 cytotox inactive and IL1B secr inh inactive.
`CCOc1ccc(N(Cc2cc3ccc(C)cc3[nH]c2=O)S(=O)(=O)c2ccccc2)cc1` gave SW480 rerep 21µM, KB-V1 cytotox inactive, MCF10A rerep 21µM, KB-3-1 cytotox 16µM and IL1B secr inh inconclusive.
